The campaign covered roughly 370,000 compounds. About 400 (0.11%) were called active. This is one part of a sample in which actives are shown more often than they occur. A number with no mark means an inactive call.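 The calls were made as follows: active = activation at 10 µM reaching about 35% in either raw or pattern-adjusted values (limit read from the data); inactive = the rest.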

Atrial natriuretic peptide receptor 2 (Homo sapiens), sequence (P20594 whole entry, looked up): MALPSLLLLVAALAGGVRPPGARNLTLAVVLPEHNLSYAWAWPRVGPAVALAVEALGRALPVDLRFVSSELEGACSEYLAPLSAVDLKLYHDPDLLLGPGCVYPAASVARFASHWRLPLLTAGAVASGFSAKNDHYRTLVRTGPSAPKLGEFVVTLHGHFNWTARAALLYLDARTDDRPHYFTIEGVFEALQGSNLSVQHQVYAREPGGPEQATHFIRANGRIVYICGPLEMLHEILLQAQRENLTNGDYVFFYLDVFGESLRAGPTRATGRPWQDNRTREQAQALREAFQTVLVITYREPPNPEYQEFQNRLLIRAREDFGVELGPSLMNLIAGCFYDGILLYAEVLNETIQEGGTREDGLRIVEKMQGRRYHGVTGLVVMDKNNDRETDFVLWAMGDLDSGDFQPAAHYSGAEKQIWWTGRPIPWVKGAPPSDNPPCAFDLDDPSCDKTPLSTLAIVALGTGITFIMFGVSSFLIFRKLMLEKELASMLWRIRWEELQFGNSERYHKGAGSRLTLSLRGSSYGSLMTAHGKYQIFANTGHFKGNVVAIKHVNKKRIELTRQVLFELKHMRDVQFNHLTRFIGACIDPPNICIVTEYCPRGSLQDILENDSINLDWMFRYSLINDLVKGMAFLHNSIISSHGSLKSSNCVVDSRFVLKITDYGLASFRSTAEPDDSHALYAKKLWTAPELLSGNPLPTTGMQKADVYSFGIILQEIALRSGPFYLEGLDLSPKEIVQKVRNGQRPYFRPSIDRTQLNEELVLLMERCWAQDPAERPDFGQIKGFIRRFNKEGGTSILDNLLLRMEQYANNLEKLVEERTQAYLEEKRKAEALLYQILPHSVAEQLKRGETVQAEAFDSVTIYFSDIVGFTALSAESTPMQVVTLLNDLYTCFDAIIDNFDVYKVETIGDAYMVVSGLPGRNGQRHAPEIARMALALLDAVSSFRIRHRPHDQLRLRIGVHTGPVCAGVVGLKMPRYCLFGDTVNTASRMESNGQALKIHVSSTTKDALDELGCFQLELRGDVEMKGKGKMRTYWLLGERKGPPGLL

This experiment concerns the target Atrial natriuretic peptide receptor 2 (Homo sapiens) (UniProt P20594). The experiment in a line: human GC-B receptor activators, primary screen, HEK293 GC-B cells, cGMP TR-FRET, EC30 CNP (AID 1920062). To be noted: at 10 µM, active compounds read high, 0% at EC30 CNP, 100% saturating CNP. (TR-FRET usually uses a lanthanide donor and a delayed reading to cut background.)
`C=CCC1(CC=C)CCCN1C(=O)c1cc(COc2ccc(-n3cncn3)cc2)on1`: the activation is -1.1%.

In the case of `Fc1cccc(Cc2c(-c3cccc(Cl)c3)nc3ccc(Br)cn23)c1`, the activation is -1.56%.

On to `COc1ccccc1C(=O)CSc1nnc(-c2ccccn2)n1-c1ccccc1`, for which the activation was -3.37%.

For `CC1(C)OC(=O)C2=C(C[C@@H](C3CC3)O[C@H]2CCc2cccc(Cl)c2)O1`, the activation was 3.35%.

Regarding `COc1ccc(CSc2nc(N3CCOCC3)c3c(c2C#N)CC(C)(C)OC3)cc1`, the activation was 48.4% (active).

For the compound `Cc1ccc(CN(N=Nc2nonc2N)c2nonc2N)c(C)c1`, the activation was 42.7% (active).

`C[C@@H]1CN([C@@H](C)CO)C(=O)CCCn2nncc2CO[C@H]1CN(C)Cc1ccc(C(F)(F)F)cc1`: the activation is -5.26%.

Consider `NC(=O)C[n+]1cccc(C(N)=O)c1`, for which the activation was -0.67%.

Turning to `CCN(Cc1ccccc1)C(=O)CCS(=O)(=O)c1ccc2c(c1)oc(=O)n2C`, the activation is 4.57%.

As to `N#Cc1ccccc1S(=O)(=O)N1CCN(Cc2c(O)ccc3ccccc23)CC1`, the activation is 2.67%.

`CC(CCc1ccc(O)cc1)NCc1ccc(Cl)cc1Cl` (centres undefined): the activation was -2.85%.

Consider `O=C(CCCCCCCC(=O)N1CCCCC1)N1CCCCC1`, for which the activation is 2.66%.

`C/C=C/c1ccc(OCCOc2ccc(C=O)cc2OC)c(OC)c1`: the activation was -3.69%.

In the case of `CC(C)(C)c1ccc(CSc2nnc(-c3cccs3)o2)cc1`, the activation is 3.23%.

With `Cc1ccc(NC(=S)N2CCCC(c3ccccc3)=N2)cc1`, the activation is -5.08%.

For the compound `CCC(C)(C)NC(=O)C(c1cccc(OC)c1OC)N(CC(C)C)C(=O)CCC(=O)Nc1cc(C)on1` (centres undefined), the activation was -7.74%.

As for `COc1ccc(C(=O)OC(C)C(=O)NC2CCCC2)cc1S(=O)(=O)N1CCOCC1` (centres undefined), the activation is -5.5%.

As to `O/N=C(\c1ccc2c(c1)OCCO2)C1CCCCC1`, the activation was 0.81%.

In the case of `CC(=O)Nc1cc(-c2cccc(CO)c2)cn2c(-c3cccc(C(F)(F)F)c3)cnc12`, the activation was 36.8% (active).

On to `COc1ccc(-n2c(SCC(=O)Nc3ccc4c(c3)OCCO4)nnc2-c2ccc(Cl)cc2)cc1`, for which the activation was -4.33%.

For the compound `CC1=C(C(N)=O)C(c2ccc(F)cc2)n2nc(CCCO)nc2N1` (centres undefined), the activation is 12.2%.

On to `CCN(CC)C(=O)Cn1cc(S(=O)(=O)CC(=O)NCc2ccc3c(c2)OCO3)c2ccccc21`, for which the activation is 2.01%.

With `CCN(C(=O)COC(=O)c1c(NC(C)=O)sc(C)c1C)C1CCS(=O)(=O)C1` (centres undefined), the activation was -6.94%.

Take `CCOC(=O)c1ccccc1NC(=O)COC(=O)C(Cc1c[nH]c2ccccc12)NC(C)=O` (centres undefined): the activation was -17.1%.

As to `CC(=O)Nc1ccc(/C(C)=N/NC(=O)CN(c2ccccc2Br)S(C)(=O)=O)cc1`, the activation is 1.02%.

For `COC(=O)c1ccc2nc(-c3ccc(OC)c(OC)c3)c(Cc3ccccc3)n2c1`, the activation is 20.9%.

With `O=C(CC1CCCCC1)NCc1ccccc1`, the activation was 0.16%.

With `CC1CN/C(=C\C(=O)c2ccc(Br)cc2)C(=O)N1` (centres undefined), the activation is -4.27%.

In the case of `Cc1ccc(C)n1-c1ccncc1`, the activation was 1.81%.

With `COc1ccc(S(=O)(=O)N2CCOCC2)cc1NC(=O)CSc1nnc(NC2CC2)s1`, the activation is 56.9% (active).

Take `Cc1ccccc1C(=O)OC1OC(=O)C(Cl)=C1Nc1ccccc1` (centres undefined): the activation was 2.61%.

Take `CCOCCCNC(=O)C(NC(=O)c1ccc(=O)[nH]c1)c1ccc(Cl)cc1` (centres undefined): the activation is -0.69%.

For `CC(=O)C[C@H](O)CC(=O)[C@@H]1OC(=O)[C@@H](C)C/C=C\Cc2ccccc21`, the activation is 5.5%.

Take `C=CCn1nc(C(=O)OCC)cc1-c1sc(NC(=O)c2ccccc2)nc1C`: the activation is 3.57%.

On to `CC(C)OC(=O)c1sc2nc3c(cc2c1N)C(=O)CCC3`, for which the activation is 16.4%.

As for `CC(=O)c1cccc(-n2nnnc2SCC(=O)NNC(=O)C2CCCCC2)c1`, the activation was 1.65%.

Take `O=C1CCC(=O)N(c2ccccc2)N1`: the activation was 0.63%.

As to `O=Cc1c(Cl)cccc1Cl`, the activation is -13.9%.

`COc1cc(C2C(N3C(=O)c4ccccc4C3=O)C(=O)N2c2ccc(C)c(C)c2)cc(OC)c1OC` (centres undefined): the activation was 3.45%.

`COc1ccnc2c1c(=O)n(Cc1cccc(F)c1)c(=O)n2C`: the activation is 9.01%.

Take `Cc1cccc(N(C(=O)Cc2cccs2)C(C(=O)NCc2ccco2)c2ccncc2)c1` (centres undefined): the activation was -16%.

Consider `COC(=O)[C@@]12CCCCC3=C1N(CCC3)C(=O)[C@H]2CC(=O)NCc1cccc2ccccc12`, for which the activation is -3.99%.

For `CN(Cc1cccnc1)C(=O)c1cc(COc2ccc3ncccc3c2)on1`, the activation was 0.47%.

`Cc1cc(C)c(C#N)c(SCc2ccc3c(c2)OCO3)n1`: the activation was 6.77%.

Take `O=C(CCCCCN1C(=O)C2C3C=CC(C3)C2C1=O)Nc1ccccn1` (centres undefined): the activation was 9.16%.

For `COC(=O)c1ccc2nc(C3CCCCC3)c(Cc3cccc(F)c3)n2c1`, the activation is 3.29%.

In the case of `CS(=O)(=O)N(CC(=O)Nc1ccc(F)cc1)C1CCCCC1`, the activation is 0.74%.

Regarding `COc1cccc(CC(=O)N2CCN(C(=O)C(=O)c3cccc(C(F)(F)F)c3)CC2)c1`, the activation was 0.51%.

Turning to `COc1ccc(OC)c(NC(=O)c2cnn(-c3ccccc3Cl)c2NC(=O)c2ccco2)c1`, the activation was -0.32%.

Consider `O=C(OCCN1C(=O)c2ccccc2C1=O)[C@@H]1CC(O)CN1S(=O)(=O)c1ccccc1[N+](=O)[O-]` (some centres undefined), for which the activation was -3.1%.

On to `CC(C)(C)c1ccc(C(=O)NCC(=O)OCN2C(=O)c3ccccc3C2=O)cc1`, for which the activation is -3.65%.

For `CS(=O)(=O)Nc1ccccc1N=C(c1ccccc1)c1ccccc1`, the activation is 4.92%.

Regarding `CCCCN(C)CCNC(=O)C1CCCN(S(=O)(=O)c2cccc3nsnc23)C1` (centres undefined), the activation is 4.51%.

Turning to `Nc1nnc(SCC(=O)NCC(=O)Nc2ccc(F)c(F)c2F)s1`, the activation was -0.75%.

On to `Cc1oc2nc(SCC(=O)Nc3ccc(S(N)(=O)=O)cc3)nc(NC(=O)c3ccccc3)c2c1C`, for which the activation was -7.74%.

Take `Cc1ccccc1NC(=O)COC(=O)c1ccc(Sc2ncn[nH]2)c([N+](=O)[O-])c1`: the activation is -1.97%.

Consider `O=C(COc1cccnc1[N+](=O)[O-])Nc1ccc(Cl)cc1F`, for which the activation is -6.77%.

With `COC(=O)[C@]1(Cc2ccccc2)N[C@H](CN(C)S(=O)(=O)c2ccc(F)cc2)[C@@H]2C(=O)N(Cc3ccccc3)C(=O)[C@@H]21`, the activation was -3.49%.

As for `COC(=O)c1ccc2nc(-c3ccc(F)cc3)c(Cc3ccc(C)cc3)n2c1`, the activation is 41.9% (active).

Consider `O=C(Cc1ccc(-n2c(=O)c3sccc3n(Cc3ccc(F)cc3)c2=O)cc1)NCc1ccco1`, for which the activation was 6.68%.

As for `Cc1nc(CNc2ncnc3ccc(-c4ccc5c(c4)OCO5)cc23)cs1`, the activation was 3.38%.

Consider `O=C(CCCN1C(=O)C2C3C=CC(C3)C2C1=O)N1CCN(c2ccccc2)CC1` (centres undefined), for which the activation was 6.38%.

For `Nc1c(C(=O)NCc2ccccc2)sc2nc3c(cc12)C(=O)CCC3`, the activation was 41.5% (active).

Take `C/C(COc1ccccc1)=N\NC(=O)c1nnn(-c2nonc2N)c1-c1ccc(C)cc1`: the activation was -1.04%.

Regarding `c1ccc(CSc2ncnc3c2sc2nc(N4CCOCC4)c4c(c23)CCCC4)cc1`, the activation was -0.49%.

In the case of `COC(=O)c1ccc2ccccc2c1OC1OC(CO)C(O)C(O)C1NC(C)=O` (centres undefined), the activation is 1.14%.

For the compound `COCCCN1C(=O)c2ccc(C(=O)OCC(=O)NCc3ccccc3OC)cc2C1=O`, the activation is -7.6%.

Take `CC[C@]1(C(=O)OC)[C@H]2C(=O)N(C)C(=O)[C@H]2[C@H]2CN(C)C(=NCc3ccccc3)N21`: the activation was -1.82%.

For the compound `COC(=O)c1ccc([C@@H](O)[C@H](C)C(=O)CC(=O)OC(C)(C)C)cc1`, the activation is 5.42%.

On to `O=C(/C=C/[C@H]1O[C@@H](n2cnc3c(NC(=O)c4ccccc4)ncnc32)[C@H](O)[C@@H]1O)NCc1ccccc1`, for which the activation was -3.16%.

Turning to `Cc1c2cnn(CC(=O)NCc3ccccn3)c(=O)c2c(C)n1Cc1ccc(Cl)cc1`, the activation was 0.59%.

For `CCn1c(=O)c([N+](=O)[O-])c(NCc2ccc3c(c2)OCO3)c2ccccc21`, the activation was 38.9% (active).

Turning to `CCc1nc2c(OCc3ccccc3)cccn2c1N(C)C(=O)c1ccco1`, the activation is 3.48%.

Regarding `CC(=O)c1cccc(NC(=O)CN2C(=O)c3cccnc3Oc3ccc(Cl)cc32)c1`, the activation is -2.67%.

For the compound `COc1cc(CNc2ncn[nH]2)ccc1OCc1ccccc1C`, the activation is -2.6%.

On to `O=C(NCc1ccc2c(c1)OCO2)c1sccc1Br`, for which the activation was 8.92%.

For the compound `COC(=O)CCNC(=O)c1ccc2[nH]c(C)c(C)c2c1`, the activation is 2.4%.

Turning to `CCn1c(CNC(=O)c2ccccc2)nnc1SCC(=O)N1CCN(c2ccccc2)CC1`, the activation is 1.17%.

For the compound `CCCOc1ccc(CN(CCO)CCO)cc1C(=O)OC`, the activation was 3.92%.

With `O=C(Nc1nccs1)C1CCN(S(=O)(=O)c2ccc(Cl)c(C(F)(F)F)c2)CC1`, the activation was -2.77%.

For the compound `Cc1ccc(NS(=O)(=O)c2ccc(C(=O)NCCCN3CCOCC3)cc2)cc1`, the activation was 1.4%.

As to `O=C(CCSc1ccccc1)N1CCN(c2ccccc2F)CC1`, the activation is -0.35%.

For `O=C1OCC2=C1C(c1ccccc1)CC(=O)N2c1cccc(F)c1` (centres undefined), the activation is 3.79%.

With `O=C1CC(=O)Nc2cc(S(=O)(=O)N3CCN(c4cccc(C(F)(F)F)c4)CC3)ccc2N1`, the activation is 1.05%.

For the compound `Cc1nnc(NC(=O)CSc2nc(C3CCCCC3)nc3ccccc23)s1`, the activation is 3.79%.

On to `CC1(c2ccc(Cl)cc2Cl)NC(=O)N(CC(=O)Nc2cccnc2Cl)C1=O` (centres undefined), for which the activation is 3.74%.

With `OC(CCl)CCl`, the activation was -3.1%.

On to `COC(=O)c1ccc2nc(-c3ccc(Cl)cc3)c(Cc3cccc(F)c3)n2c1`, for which the activation is 41.9% (active).

`O=S(=O)(Cc1nnnn1-c1ccccc1)c1ccccc1`: the activation is 3.43%.

The values are drawn from PubChem BioAssay AID1920062 (Sanford-Burnham Center for Chemical Genomics, 2024).
